In all, about 400,000 compounds went through this assay and about 2,200 (0.55%) were called active. A call without a number means that no potency is given here. Another 1% or so got no clear call; they are omitted. The sample holds actives, similar compounds and a random draw of the others, so the mix is not that of the screen. Calls follow the shape of the dose curve; as a rule, active = well fitted inhibition curve with a large enough effect; inconclusive = small, poorly fitted or top-dose-only effect, or another doubt; inactive = no such curve, though single readings can be large or run the other way.
Potency is read from the fitted curve at half-maximal effect.

Sequence of DNA polymerase kappa (Homo sapiens) (Q9UBT6 whole entry, looked up): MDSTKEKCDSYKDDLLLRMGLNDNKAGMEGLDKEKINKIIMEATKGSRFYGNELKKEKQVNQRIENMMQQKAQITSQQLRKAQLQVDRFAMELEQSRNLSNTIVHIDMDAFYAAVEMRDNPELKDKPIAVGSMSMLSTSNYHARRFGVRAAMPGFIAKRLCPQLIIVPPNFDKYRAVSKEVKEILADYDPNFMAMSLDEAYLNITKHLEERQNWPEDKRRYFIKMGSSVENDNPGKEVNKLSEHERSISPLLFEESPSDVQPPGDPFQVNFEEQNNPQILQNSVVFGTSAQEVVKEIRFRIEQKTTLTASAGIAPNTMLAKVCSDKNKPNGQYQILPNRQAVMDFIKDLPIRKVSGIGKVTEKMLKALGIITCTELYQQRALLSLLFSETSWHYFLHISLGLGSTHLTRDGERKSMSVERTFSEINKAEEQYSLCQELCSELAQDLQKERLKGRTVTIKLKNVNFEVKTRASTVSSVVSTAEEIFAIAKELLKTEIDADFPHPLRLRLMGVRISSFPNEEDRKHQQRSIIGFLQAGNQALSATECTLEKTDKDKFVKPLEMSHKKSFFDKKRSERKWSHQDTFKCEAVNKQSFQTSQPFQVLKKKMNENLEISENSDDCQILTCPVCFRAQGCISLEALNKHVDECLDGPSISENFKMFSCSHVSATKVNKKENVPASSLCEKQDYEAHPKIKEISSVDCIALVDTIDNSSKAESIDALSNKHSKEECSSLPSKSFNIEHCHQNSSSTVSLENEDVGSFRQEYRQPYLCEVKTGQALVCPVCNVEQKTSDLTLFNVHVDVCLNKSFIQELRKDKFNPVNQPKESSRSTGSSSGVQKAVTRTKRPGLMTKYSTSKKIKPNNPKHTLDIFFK

The target of this assay is DNA polymerase kappa (Homo sapiens) (UniProt Q9UBT6). The experiment in a line: qHTS for Inhibitors of Polymerase Kappa. To be noted: purified Pol kappa, fluorescent DNA synthesis assay, 10 min; series mostly up to 107 µM. As to the method:
The processing and repair of DNA interstrand crosslinks (ICL) in eukaryotic cells are extremely complex, potentially involving multiple DNA repair and damage tolerance pathways, including homologous recombination, nucleotide excision repair, translesion synthesis (TLS), and cell cycle checkpoints.
To that end, in a collaboration between the Oregon Health & Science University and the NIH Chemical Genomics Center a 1536-well high-throughput screen was developed. This fluorescent screen was assayed against the NIH Molecular Libraries Small Molecule Repository (MLSMR) to discover inhibitors of Pol Kappa.
NIH Chemical Genomics Center [NCGC]
NIH Molecular Libraries Probe Centers Network [MLPCN]
Assay Submitter (PI): Stephen Lloyd, Oregon Health & Science University
Three microliters of reagents (buffer in column 3 and 4 as negative control and 10 nM Pol kappa in columns 1, 2, and 5-48) were dispensed into a 1536-well black solid-bottom plate. Compounds (23 nL) were transferred via Kalypsys pin tool equipped with 1536-pin array. The plates were then incubated for 15 min at room temperature, and 1 uL substrate (50 nM final concentration) were then added to start the reaction and kinetically read twice at 0 min and 10 min on the Viewlux reader
Regarding `O=C(CN1CCN(S(=O)(=O)c2cc(Cl)ccc2Cl)CC1)c1ccc(O)c(O)c1`, the Potency is 28.2 µM (active).

In the case of `O=C(CSc1nc(O)c(Cc2ccccc2)c(=O)[nH]1)Nc1nc2c(s1)CCCC2`, the Potency entry was “inactive”.

Consider `CSc1nnc(SCc2nc3sc(C(=O)O)c(C)c3c(=O)[nH]2)s1`, for which the Potency is 25.1 µM (active).

As for `O=C1CCC[C@@H]2C[C@@]3(C[C@@H]4CCN1[C@H]24)Nc1ccccc1NC3=NCc1ccccc1`, the Potency entry was “inactive”.

With `CS(=O)c1ccc(/C=C2\C=Cc3ccccc32)cc1` (stereo unspecified), the Potency result is “inactive”.

In the case of `O=C(c1ccc(CS(=O)(=O)c2ccccc2)o1)N1CCN(c2ccccc2)CC1`, the Potency was 79.4 µM (active).

As to `Clc1cccc[n+]1CCCC[n+]1ccccc1Cl`, the Potency entry was “inactive”.

As to `Cc1cccc(C(=O)NC(=S)N2CCN(c3ccc([N+](=O)[O-])cc3)CC2)c1`, the Potency result is “inactive”.

Regarding `CN1C(=O)/C(=C/c2ccco2)SC1=Nc1cccc(C(=O)O)c1`, the Potency is 20 µM (active).

Take `CCCCC/C=C\C/C=C\CCCCCCCCCC(=O)O`: the activity, negative = inhibition was 1.81% [at 19.4 µM] (inactive).

As for `CC1(C)C=Cc2c(ccc(C(=O)/C=C/c3ccccc3)c2O)O1`, the Potency result was “inactive”.

For the compound `Cc1ccc(N=C2NC(=O)/C(=C/C=C/c3ccco3)S2)cc1C`, the Potency is 28.2 µM (active).

For `COc1ccc(Nc2cc(C(=O)NCCCN(C)c3ccccc3)c3ccccc3n2)c(OC)c1`, the Potency entry is “inactive”.

Regarding `COCCn1c(=O)c(-c2cc(F)cc(F)c2)nc2cnc(N3CCNCC3)nc21`, the activity, negative = inhibition is 1.68% [at 60.1 µM] (inactive).

Consider `O=C(O)C(O)[C@@](O)(Cc1ccc(O)cc1)C(=O)O` (stereo partly specified), for which the Potency entry was “inactive”.

As to `Nc1ncn(C2OC(CO)C(O)C2O)c(=O)n1` (stereo unspecified), the Potency entry is “inactive”.

With `COc1ccc(C2(C#N)CCC(C(=O)O)CC2)cc1OC1CCCC1` (stereo unspecified), the activity, negative = inhibition is 1.33% [at 19.4 µM] (inactive).

Take `Cc1ccc(/C=C/C(=O)Nc2ccc([N+](=O)[O-])c(NC(=O)/C=C/c3ccc(C)o3)c2)o1`: the Potency was 28.2 µM (active).

For the compound `O=C(c1ccncc1)N1CCC2(CCN(Cc3cc(C(F)(F)F)cc(C(F)(F)F)c3)CC2)CC1`, the Potency result was “inactive”.

Turning to `CCOc1n[nH]c(-c2ccccc2)n1`, the Potency result was “inactive”.

As for `O=C(Nc1cccc(C(F)(F)F)c1)c1cc(Br)cc(Br)c1O`, the activity, negative = inhibition was -0.617% [at 19.4 µM] (inactive).

For `CC(C)c1ccc(Cn2c(COc3ccccc3)nc3ccccc32)cc1`, the Potency entry is “inactive”.

As to `COC(=O)c1ccc2c(c1)N(CC(=O)Nc1ccc(C)c(C)c1)C(=O)c1ccccc1S2`, the Potency result is “inactive”.

For `CC1C(O)CC2C(C(=O)O)=CO[C@@H](O[C@H]3OC(CO)C(O)C(O)C3O)C21` (stereo partly specified), the Potency entry is “inactive”.

Turning to `COc1ccc(CNc2ncncc2-c2ccccc2OC)c(OC)c1`, the activity, negative = inhibition is -3.98% [at 60.1 µM] (inactive).

In the case of `CC[C@H](C)[C@H](NC(=O)[C@H](CCCNC(=N)N)NC(=O)[C@H](CCCNC(=N)N)NC(=O)[C@H](CC(C)C)NC(=O)[C@H](Cc1ccccc1)NC(=O)CNC(=O)CNC(=O)[C@@H](N)Cc1ccc(O)cc1)C(=O)N[C@@H](CCCNC(=N)N)C(=O)N1CCC[C@H]1C(=O)N[C@@H](CCCCN)C(=O)N[C@@H](CC(C)C)C(=O)N[C@@H](CCCCN)C(=O)N[C@@H](Cc1c[nH]c2ccccc12)C(=O)N[C@@H](CC(=O)O)C(=O)N[C@@H](CC(N)=O)C(=O)N[C@@H](CCC(N)=O)C(=O)O`, the Potency result was “inactive”.

Regarding `Cc1cc(C)c2nc(-c3cccnc3)cc(C(=O)Nc3ccc(S(=O)(=O)Nc4onc(C)c4C)cc3)c2c1`, the Potency entry is “inactive”.

Consider `C[N+]1(CC(=O)c2cccs2)CCOCC1`, for which the Potency entry is “inactive”.

Turning to `CN(C)c1ccc(/C=C2\C=Cc3ccccc32)cc1Br`, the Potency entry was “inactive”.

Turning to `CC(C)C(NS(=O)(=O)c1ccc(-c2ccc(Br)cc2)cc1)C(=O)O` (stereo unspecified), the Potency entry is “inactive”.

For the compound `O=C(c1cccc(F)c1)N1CCC2(CCCN(Cc3ccncc3)C2)CC1`, the Potency result was “inactive”.

Take `COc1cc2nc(C#Cc3nc4cc(OC)c(OC)cc4[nH]3)[nH]c2cc1OC`: the Potency entry was “inactive”.

On to `Cc1c(CC(=O)N2CCN(C(=O)C3COc4ccccc4O3)CC2)c(=O)oc2c(O)c(O)ccc12` (stereo unspecified), for which the Potency is 7.08 µM (active).

Consider `O=P(O)(O)OC[C@H](O)CO`, for which the Potency result is “inactive”.

`O=C(Nc1cc(Cl)ccc1N1CCOCC1)c1ccc(N2CCCC2=O)cc1`: the Potency entry is “inactive”.

On to `Cc1c(C)n(Cc2ccc(Cl)cc2)c2ccc(C(=O)N3CCN(c4ccccc4F)CC3)cc12`, for which the Potency result was “inactive”.

For the compound `COC1[C@H](OC(N)=O)C(O)[C@H](Oc2ccc3c(O)c(NC(=O)c4ccc(O)c(CC=C(C)C)c4)c(=O)oc3c2C)OC1(C)C` (stereo partly specified), the activity, negative = inhibition is -8.72% [at 60.1 µM] (inactive).

In the case of `CC(=O)OCC(=O)[C@@]1(O)CCC2C3CCC4=CC(=O)CC[C@@]4(C)[C@]3(F)C(O)C[C@]21C` (stereo partly specified), the Potency entry was “inactive”.

As for `NC(=O)C(=O)N/N=C/c1ccc([N+](=O)[O-])o1`, the activity, negative = inhibition was 1.45% [at 60.1 µM] (inactive).

`CCCCCCCNc1ccc(/C=C/c2ccnc3ccccc23)cc1`: the Potency entry was “inactive”.

Take `CCN1CCN(C(=O)C2CCN(S(=O)(=O)c3cc(Cl)ccc3Cl)CC2)CC1`: the Potency entry is “inactive”.

For `Nc1nc2c(ncn2[C@@H]2O[C@H](COP(=O)(O)OP(=O)(O)OP(=O)(O)O)[C@@H](O)C2O)c(=O)[nH]1` (stereo partly specified), the activity, negative = inhibition was -4.75% [at 19.4 µM] (inactive).

On to `Nc1ccc2nc3c(=O)[nH]c(=S)[nH]c3nc2c1`, for which the Potency is 2.24 µM (active).

With `COc1ccccc1Nc1cc(C(=O)NCCCN(C)C2CCCCC2)c2ccccc2n1`, the Potency result was “inactive”.

As to `Cc1cnc(CNc2cc(-c3c(C)noc3C)ncn2)cn1`, the Potency entry was “inactive”.

Regarding `Cc1c(CCO)sc[n+]1CC(=O)c1ccc2ccccc2c1`, the Potency entry is “inactive”.

On to `CCOc1cccc2c1N[C@@H](c1ccc(C(=O)O)cc1)[C@H]1CC=C[C@@H]21`, for which the Potency is 3.98 µM (active).

Turning to `CCOc1ccccc1C1NC(=O)NC(C)=C1C(=O)OCc1ccco1` (stereo unspecified), the Potency result was “inactive”.

Take `Cc1c(S(=O)(=O)O)oc2c1C(=O)C(=O)c1c-2ccc2c1CCCC2(C)C`: the Potency was 35.5 µM (active).

Turning to `Cc1cc(C)c2nc(SCC(=O)N(C)C3CCS(=O)(=O)C3)cc(C)c2c1` (stereo unspecified), the Potency result is “inactive”.

For `CC(C)(CNC(=O)c1ccc(Cl)c(S(=O)(=O)N2CCc3ccccc3C2)c1)N1CCOCC1`, the Potency entry was “inactive”.

`O=C(c1cc(C(F)(F)F)cc(C(F)(F)F)c1)N1CCC2(CCCN(c3ccccn3)C2)CC1`: the activity, negative = inhibition is -9.22% [at 60.1 µM] (inactive).

Take `O=C(c1ccc(Br)o1)N1CCN(CCOc2ccccc2)CC1`: the Potency entry was “inactive”.

With `C[C@@H]1O[C@@H](OC[C@H]2O[C@@H](Oc3cc(O)c4c(c3)O[C@H](c3ccc(O)c(O)c3)CC4=O)[C@H](O)[C@@H](O)[C@@H]2O)[C@H](O)[C@H](O)[C@H]1O`, the Potency result was “inactive”.

On to `O=C1NN(c2ccccc2)C(=O)/C1=C/c1ccc(-c2cccc(C(=O)O)c2)o1`, for which the Potency is 44.7 µM (active).

Take `Cc1ccc(/C([O-])=C(/C(=S)NCc2ccco2)[n+]2ccccc2)cc1[N+](=O)[O-]`: the Potency is 25.1 µM (active).
